Results: PubChem BioAssay AID1345082 (National Center for Advancing Translational Sciences (NCATS), 2018)
Screen size: about 94,000 compounds; about 4,000 (4.3%) were called active. Inconclusive results (about 29%) are left out. This is one part of a sample in which actives are shown more often than they occur. A number with no mark means an inactive call. Calls come from the whole dose curve; as a rule, active = well fitted inhibition curve with a large enough effect; inconclusive = small, poorly fitted or top-dose-only effect; inactive = no such curve, though single readings can be large or run the other way.

Assay: Cytotoxic Profiling in NIH 3T3 Cell Line of Diverse Libraries Using Quantitative High-Throughput Screening; note: nearly all actives have a fitted effect of over 55% in size
Details: NIH 3T3 viability, CellTiter-Glo ATP luminescence, 48-72 h; series mostly up to 96.7 µM; activity change, negative = cytotoxicity: at the top concentration
Procedure, shortened: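 Viability of NIH 3T3 cells after 48 or 72 hr compound treatment at 37 °C was assessed by CellTiter-Glo, with luminescence imaged following a 10 min room-temperature step.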
% is set by controls: 0 for no effect and ±100 for the full control effect; potency is the fitted concentration of half-maximal effect.

Row | SMILES | activity change, negative = cytotoxicity | Potency | outcome
1 | CCCOCCCNC(=O)c1c(C)noc1-c1cc(OC)c(OC)c(OC)c1 | -17.4% |  | 
2 | COCCN1CCCN(C(=O)c2ccccc2Cl)c2ccccc21 | -14.2% |  | 
3 | O=c1n(CCN2CCN([S+](=O)([O-])c3cccs3)CC2)nc2n1CCCC2 | -21.4% |  | 
4 | CC(C)c1ccccc1NC(=O)Cn1cccc1-c1nc(-c2ccccc2)no1 | 0.152% |  | 
5 | c1ccc(CN2CCNc3cc(NCc4cccnc4)ncc3C2)cc1 |  | 50.1 µM (active) | 
6 | CN(c1ccccc1)c1cc(=O)c2ccnc(Nc3cccc([S+](C)(=O)[O-])c3)c2o1 |  | 8.91 µM (active) | 
7 | COc1ccc2nc3n(c2c1)[C@@H](CNC1CCCCC1)COC3 |  | 39.8 µM (active) | 
8 | Cc1cc(C(=O)N2CC[C@@H]3CN(Cc4ccccc4)[C@@H]3C2)nn1C | 3.88% |  | 
9 | COc1ccccc1CNC(=O)c1nn(CC2CC2)c2c1CNCC2 |  |  | inactive
10 | O=C(c1ccc(C(F)(F)F)cc1)N1CCCC2(CC(c3ccccn3)=NO2)C1 (centres undefined) | -7.84% |  | 
11 | Cc1noc(-c2cccc(OC3CN(C(=O)CN4C(=O)CCC4=O)C3)c2)n1 | 2.78% |  | 
12 | COc1ccc2[nH]c(C(=O)N3C[C@@H](Oc4ccccc4)C[C@H]3C(=O)N3CCCC3)cc2c1 | -4.04% |  | 
13 | Cc1cccc(-c2cc(C3CCN(S(=O)(=O)c4ccc(C#N)cc4)CC3)[nH]n2)c1 |  | 14.1 µM (active) | 
14 | CCCCOC(=O)c1ccc(NC(=O)c2c(OC)cc(=O)n3c2CCCC3)cc1 | -8.34% |  | 
15 | CCc1cc(C(=O)N2CCC(Oc3ccccc3)(C(=O)O)CC2)cs1 | 1.22% |  | 
16 | COCc1cc(=O)n(CC(=O)NCc2ccc(C)cc2)c(N2CCOCC2)n1 | 1.74% |  | 
17 | COc1ccc(N2CCC(NS(=O)(=O)C3CC3)C2=O)cc1 (centres undefined) | -15.8% |  | 
18 | Cn1ncc(N2CCC(C(=O)NC3CCCC3)C2)cc1=O (centres undefined) | -3.98% |  | 
19 | CC(C)CCN1C(=O)CC[C@]2(C(=O)N3CCN(C)CC3)CCCC[C@@H]12 | -21.4% |  | 
20 | COc1cc(F)ccc1-c1ccnc2nc(C(C)C)nn12 | -24.5% |  | 
21 | O=C(NC1CCCCC1)N1CCCC(Cn2c(C3CC3)nc3cccnc32)C1 (centres undefined) | -7.77% |  | 
22 | COc1ccc(C(=O)N2CCC(C(=O)N3CCC(N4CCOCC4=O)CC3)CC2)cc1 | -10.2% |  | 

Row | SMILES | activity change, negative = cytotoxicity | Potency | outcome
23 | Cc1ccccc1NC(=O)Nc1ccnn1C1CCN(C(=O)CCN)CC1 | -3.4% |  | 
24 | CCNC(=O)N[C@H]1[C@H](O)[C@@H](N(C)CCc2ccccn2)[C@@H]2OC[C@H]1O2 | 3.61% [at 174 µM] |  | 
25 | COc1ccc([S+](=O)([O-])c2nnn3c2nc(NC2CCCC2)c2ccccc23)cc1 | -9.25% |  | 
26 | O=C(C1CC1)N1CCn2c(nn(-c3ccc(F)cc3)c2=O)C1 | -29.2% [at 138 µM] |  | 
27 | O=C(NCCc1noc(-c2ccccc2)n1)C1CC1 | 0.495% |  | 
28 | COc1ccc(-c2cccc(C(=O)NCc3cccc(Cl)c3)c2)nn1 |  | 35.5 µM (active) | 
29 | COC[C@@H]1CN(Cc2ccccn2)C[C@H]1C(=O)N(C)C | -6.36% |  | 
30 | COCC1CN(C(C)=O)CC12CCN(C(=O)C1CC=CCC1)CC2 (centres undefined) | -5.78% |  | 
31 | COc1ccc(CN2CCc3oc(C)c(C(=O)NCCN4CCCC4)c3C2)cc1 | -16.9% |  | 
32 | Fc1ccc(CN2CC[C@H](c3nnc(-c4ccccc4F)o3)C2)cc1 | -21.5% [at 138 µM] |  | 
33 | CC(C)NC(=O)C(C)[C@@H]1CC[C@@]2(C)CC[C@H](N[S+](C)(=O)[O-])[C@@H](C)[C@@H]2[C@H]1O (some centres undefined) | -26.4% [at 138 µM] |  | 
34 | Cc1ccc(F)cc1S(=O)(=O)N1CCC(OC2CCN(Cc3ccccc3)CC2)CC1 |  | 35.5 µM (active) | 
35 | COc1ncccc1-c1cc(-c2cn[nH]c2)c2cncn2c1 |  | 70.8 µM (active) | 
36 | CN(C)CCN(C)C(=O)c1ccc2c(c1)NC(C)(COc1ccc3[nH]ccc3c1)CO2 (centres undefined) |  | 79.4 µM (active) | 
37 | COc1ccc(C(=O)N2CCN(C(=O)Nc3cccc(OC)c3)C[C@@H]2C(=O)N[C@H]2CCCNC2=O)cc1 | 4.28% |  | 
38 | CC(C)CNC(=O)N1CCCC(c2nc(C(C)C)no2)CCNC(=O)CC1 (centres undefined) | -8.55% |  | 
39 | CC(C)N1CC2(C1)C(=O)N(Cc1cccc(Cl)c1)C(=O)[C@@H]1C[C@@H](O)CN12 | -3.82% [at 174 µM] |  | 
40 | COc1ccccc1-c1cc(C(=O)NCc2ccccn2)nn2cnnc12 |  |  | inactive
41 | O=C(NCC1CCOCC1)c1ccc2[nH]ccc2c1 | -3.18% |  | 
42 | COc1ccc(-n2nc(-c3ccccc3)n(CC(=O)N(C)CC(C)C)c2=O)cc1 |  | 79.4 µM (active) | 
43 | O=C(c1cccc(F)c1)N1CCC(CCOc2ccc(F)cc2)C1 (centres undefined) |  | 39.8 µM (active) | 
44 | COc1ccccc1N1CCCc2ncc(C(=O)N3CCCC[C@@H]3c3ccccc3)cc21 |  | 70.8 µM (active) | 

Row | SMILES | activity change, negative = cytotoxicity | Potency | outcome
45 | CC(C)CNC(=O)C1COC2(CCC(C)CC2)N1C(=O)c1cccc(F)c1 (centres undefined) |  |  | inactive
46 | C=CCNC(=O)N[C@H]1C[C@@H](C(=O)N[C@H](Cc2c[nH]c3ccccc23)C(N)=O)N(C(=O)C=C(C)C)C1 | -1.24% |  | 
47 | Cc1nc(C)c(C(=O)N2CCC(Oc3ccccc3-c3nc(-c4ccccc4)no3)C2)s1 (centres undefined) |  | 39.8 µM (active) | 
48 | O=C(NCc1cccc(F)c1)C1CN(c2ccccc2)C(=O)N1 (centres undefined) | -20.5% [at 138 µM] |  | 
49 | COc1ccc(CNC(=O)Cc2c[nH]c3ncc(-c4ccccc4)cc23)cc1OC |  | 39.8 µM (active) | 
50 | COc1ccc(Nc2ccnc(N3CCC(C(=O)N4CCN(C(C)=O)CC4)CC3)n2)cc1 |  |  | inactive
51 | O=C([C@H]1C[C@@H](F)CN1S(=O)(=O)c1ccc(F)c(Cl)c1)N1CCOCC1 | -0.937% |  | 
52 | O=C(NC1CCCc2c1[nH]c1ccc(F)cc21)c1ccccn1 (centres undefined) | -11.4% |  | 
53 | CC(C)Nc1ncc(C(=O)NC2CCCN(CCc3ccccc3)C2)cn1 (centres undefined) | -6.8% |  | 
54 | Cc1ncccc1C(=O)N1CC2CC(C1)[C@H]1CCCC(=O)N1C2 (some centres undefined) | -0.593% |  | 
55 | O=C1CCCN1CCCN1C(=O)[C@@H]2C[C@@H](O)CN2C2(CN(C3CCOCC3)C2)C1=O | -0.373% [at 174 µM] |  | 
56 | O=C(NCCOc1ccccc1)c1nc2c(o1)CCN(CC1CCCCC1)CC2 |  | 79.4 µM (active) | 
57 | O=C(Cc1ccccc1)Nc1ccc([C@@H](O)[C@H]2COCC(=O)N2)cc1 | 2.9% [at 138 µM] |  | 
58 | CN(C)C[C@@H]1CN(S(C)(=O)=O)C[C@H]1NC(=O)c1cccc(F)c1 | 1.85% |  | 
59 | Cc1nc(N2CCC(NCCNc3ccncc3C)CC2)c2ccsc2n1 |  | 44.7 µM (active) | 
60 | Cc1ccc(CNC(=O)[C@@H]2COCC(=O)N2Cc2ccc(F)cc2)cc1 | -23.1% |  | 
61 | O=C(c1c[nH]c2ccccc12)N1CCC2(COc3ccncc3S(=O)(=O)N2)C1 (centres undefined) | -4.03% |  | 
62 | COCCNC(=O)[C@@H]1C[C@H](Oc2cccnc2)CN1C(=O)c1nccn1C | -8.07% |  | 
63 | CC(=O)N1CCC(N2CCC[C@H]2c2nc(-c3ccc(-c4cncnc4)nc3)no2)CC1 | -21.4% [at 138 µM] |  | 
64 | COCCNc1ncc(C(=O)O)c(C)n1 | -8.62% |  | 
